Data reported in the supplement of paper PMC6718421.

The compounds below were run on Caenorhabditis elegans N2 (wild type) (assay: animals with crystals or spheres in anterior pharynx; higher = more object (crystal/sphere) accumulation). Details: 30 µM; 48 h; genotype: wild type N2; stage: L1 start.
Protocol: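 Synchronized wild-type (N2) C. elegans L1 larvae (50 per well) were incubated in liquid NGM with E. coli HB101 and 30 uM of each wactive for 48 h. Live worms were scored by DIC and polarized-light microscopy for birefringent crystals or non-birefringent spheres in the anterior pharynx. At least 3 biological replicates were run with at least 20 worms each; the value is the mean % of animals carrying objects.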

SMILES	animals [%]
CCOc1ccc(/C=C/[N+](=O)[O-])cc1 [wact-385]	0
Fc1ccc(N2CCN(Cc3cccc(Br)c3)CC2)cc1 [wact-30]	0
